From PubChem BioAssay (EPA / NIEHS) come the findings set out here.

Test [1] addresses human Phosphoinositide 3-kinase alpha (PI3Ka), PIK3CA (gene 5290) (UniProt P42336). The test is described as follows: NVS_ENZ_hPI3Ka: NovaScreen (NVS) Enzymatic Assay for human Phosphoinositide 3-kinase alpha (PI3Ka) (AID 2283196). The gist of the method:
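Fluorescence/mobility-shift readout of substrate conversion by recombinant enzyme, 1 h post-dosing. Primary screen in duplicate at 25 uM; actives (e.g. ≥30% inhibition) retested in singleton concentration-response, top concentration 50 uM.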

Test [2] deals with human Phosphodiesterase 10 (PDE10), PDE10A (gene 10846) (UniProt Q9Y233). The test is described as follows: NVS_ENZ_hPDE10: NovaScreen (NVS) Enzymatic Assay for human Phosphodiesterase 10 (PDE10) (AID 2283195). Put shortly: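 Fluorescence readout after mobility-shift separation of substrate and product, 1 h reaction with recombinant human enzyme. Single-concentration duplicates at 25 uM, then concentration-response up to 50 uM for chemicals reaching threshold; DMSO baseline.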
Chain of human Phosphodiesterase 10 (PDE10), PDE10A (gene 10846) (Q9Y233 whole entry, looked up): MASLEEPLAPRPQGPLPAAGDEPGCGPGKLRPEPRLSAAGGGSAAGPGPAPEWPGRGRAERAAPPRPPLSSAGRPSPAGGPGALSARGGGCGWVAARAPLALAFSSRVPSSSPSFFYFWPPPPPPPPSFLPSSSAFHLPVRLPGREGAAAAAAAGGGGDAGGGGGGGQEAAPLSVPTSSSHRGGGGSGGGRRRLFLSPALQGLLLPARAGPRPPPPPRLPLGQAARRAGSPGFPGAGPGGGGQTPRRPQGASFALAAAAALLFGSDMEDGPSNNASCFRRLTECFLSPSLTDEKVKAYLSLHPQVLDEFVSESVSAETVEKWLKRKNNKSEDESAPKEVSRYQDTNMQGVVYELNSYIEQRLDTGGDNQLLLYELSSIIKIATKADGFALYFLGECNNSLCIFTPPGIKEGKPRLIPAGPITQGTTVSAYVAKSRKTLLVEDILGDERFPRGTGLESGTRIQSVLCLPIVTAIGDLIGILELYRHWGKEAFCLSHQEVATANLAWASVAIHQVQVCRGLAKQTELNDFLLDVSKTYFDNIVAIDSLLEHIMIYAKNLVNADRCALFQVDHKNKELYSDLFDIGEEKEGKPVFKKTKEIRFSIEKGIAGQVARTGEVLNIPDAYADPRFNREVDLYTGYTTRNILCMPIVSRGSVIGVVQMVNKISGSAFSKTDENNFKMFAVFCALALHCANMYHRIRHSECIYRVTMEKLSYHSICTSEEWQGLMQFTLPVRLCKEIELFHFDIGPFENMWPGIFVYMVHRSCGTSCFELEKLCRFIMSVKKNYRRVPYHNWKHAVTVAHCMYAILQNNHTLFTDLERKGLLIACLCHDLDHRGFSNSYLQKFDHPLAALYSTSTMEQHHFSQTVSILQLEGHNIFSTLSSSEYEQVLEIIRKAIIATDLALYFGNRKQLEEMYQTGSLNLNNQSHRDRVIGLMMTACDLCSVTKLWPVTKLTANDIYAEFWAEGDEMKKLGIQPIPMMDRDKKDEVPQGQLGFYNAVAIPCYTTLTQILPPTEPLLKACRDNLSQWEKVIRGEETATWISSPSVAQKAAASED

Test [3] has as its target human Neurokinin, NK2 Receptor, TACR2 (gene 6865) (UniProt P21452). As to the kind of experiment: NVS_GPCR_hNK2: NovaScreen (NVS) G Protein-Coupled Receptor Assay for human Neurokinin, NK2 Receptor (AID 2283278).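 Note: actives reduce bound radioligand signal relative to DMSO baseline.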 The gist of the method:
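CHO-derived membrane protein, radioligand displacement, filter scintillation read at 4 h post-dose. Single-point 25 uM in duplicate, then concentration series for actives; DMSO as negative control.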

Test [4] addresses Sodium channel protein type 1 subunit alpha (Rattus norvegicus) (UniProt P04774). As to the kind of experiment: NVS_IC_rNaCh_site2: NovaScreen (NVS) Ion Channel Assay for rat Sodium Channel, Site 2 (NaCh) (AID 2283322).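 Note: hit means loss of radioligand binding signal relative to DMSO so AC50 marks displacement.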 Put shortly: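 Initial duplicate single-point testing at 25 uM, followed by concentration-response runs for actives. Binding of radioligand to rat forebrain membranes quantified after 1 h via filter-based radiodetection.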

Test [5] addresses human Phosphodiesterase 5 (PDE5), PDE5A (gene 8654) (UniProt O76074). As to the kind of experiment: NVS_ENZ_hPDE5: NovaScreen (NVS) Enzymatic Assay for human Phosphodiesterase 5 (PDE5) (AID 2283194). Put shortly: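 Screening began in duplicate at 25 uM, with actives taken into concentration-response. Enzyme activity of recombinant PDE5 toward its substrate was measured at 1 h by fluorescence mobility-shift detection, relative to DMSO controls.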

For test [6], the target named is sheep Cyclooxygenase-1 (Cox1), PTGS1 (gene 443551) (UniProt P05979). The test is described as follows: NVS_ENZ_oCOX1: NovaScreen (NVS) Enzymatic Assay for sheep Cyclooxygenase-1 (Cox1) (AID 2283239).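 Note: actives reduce cyclooxygenase activity so potencies are for inhibitors.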 The gist of the method:
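Tested in duplicate at 25 uM, then in concentration series if active, against seminal vesicle extract from sheep. Enzyme activity was measured colorimetrically at 0.66 hour and normalised to DMSO.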

Test [7] deals with rat Thyrotropin Releasing Hormone Receptor (TRH), Trhr (gene 25570) (UniProt Q01717). The test is described as follows: NVS_GPCR_rTRH: NovaScreen (NVS) G Protein-Coupled Receptor Assay for rat Thyrotropin Releasing Hormone Receptor (TRH) (AID 2283329).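 Note: hit means lower bound tracer signal versus DMSO baseline.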 The gist of the method: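 Cell-free radioligand binding on rat forebrain membranes; bound tracer measured by filter-based scintillation counting 4 hours after dosing. Loss of signal versus DMSO baseline indicates displacement; primary screen at 25 uM in duplicate, actives then run in concentration series.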

The target in test [8] is human Vascular Endothelial Growth Factor Receptor 1 (VEGFR1), FLT1 (gene 2321) (UniProt P17948). As to the kind of experiment: NVS_ENZ_hVEGFR1: NovaScreen (NVS) Enzymatic Assay for human Vascular Endothelial Growth Factor Receptor 1 (VEGFR1) (AID 2283226). The gist of the method: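 Kinase activity of recombinant human VEGFR1 was read by fluorescence after electrophoretic separation of product from substrate, 1 h post-dosing; initial duplicate single-point testing at 25 uM, followed by concentration-series follow-up, with DMSO as baseline.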
Chain of human Vascular Endothelial Growth Factor Receptor 1 (VEGFR1), FLT1 (gene 2321) (P17948 whole entry, looked up): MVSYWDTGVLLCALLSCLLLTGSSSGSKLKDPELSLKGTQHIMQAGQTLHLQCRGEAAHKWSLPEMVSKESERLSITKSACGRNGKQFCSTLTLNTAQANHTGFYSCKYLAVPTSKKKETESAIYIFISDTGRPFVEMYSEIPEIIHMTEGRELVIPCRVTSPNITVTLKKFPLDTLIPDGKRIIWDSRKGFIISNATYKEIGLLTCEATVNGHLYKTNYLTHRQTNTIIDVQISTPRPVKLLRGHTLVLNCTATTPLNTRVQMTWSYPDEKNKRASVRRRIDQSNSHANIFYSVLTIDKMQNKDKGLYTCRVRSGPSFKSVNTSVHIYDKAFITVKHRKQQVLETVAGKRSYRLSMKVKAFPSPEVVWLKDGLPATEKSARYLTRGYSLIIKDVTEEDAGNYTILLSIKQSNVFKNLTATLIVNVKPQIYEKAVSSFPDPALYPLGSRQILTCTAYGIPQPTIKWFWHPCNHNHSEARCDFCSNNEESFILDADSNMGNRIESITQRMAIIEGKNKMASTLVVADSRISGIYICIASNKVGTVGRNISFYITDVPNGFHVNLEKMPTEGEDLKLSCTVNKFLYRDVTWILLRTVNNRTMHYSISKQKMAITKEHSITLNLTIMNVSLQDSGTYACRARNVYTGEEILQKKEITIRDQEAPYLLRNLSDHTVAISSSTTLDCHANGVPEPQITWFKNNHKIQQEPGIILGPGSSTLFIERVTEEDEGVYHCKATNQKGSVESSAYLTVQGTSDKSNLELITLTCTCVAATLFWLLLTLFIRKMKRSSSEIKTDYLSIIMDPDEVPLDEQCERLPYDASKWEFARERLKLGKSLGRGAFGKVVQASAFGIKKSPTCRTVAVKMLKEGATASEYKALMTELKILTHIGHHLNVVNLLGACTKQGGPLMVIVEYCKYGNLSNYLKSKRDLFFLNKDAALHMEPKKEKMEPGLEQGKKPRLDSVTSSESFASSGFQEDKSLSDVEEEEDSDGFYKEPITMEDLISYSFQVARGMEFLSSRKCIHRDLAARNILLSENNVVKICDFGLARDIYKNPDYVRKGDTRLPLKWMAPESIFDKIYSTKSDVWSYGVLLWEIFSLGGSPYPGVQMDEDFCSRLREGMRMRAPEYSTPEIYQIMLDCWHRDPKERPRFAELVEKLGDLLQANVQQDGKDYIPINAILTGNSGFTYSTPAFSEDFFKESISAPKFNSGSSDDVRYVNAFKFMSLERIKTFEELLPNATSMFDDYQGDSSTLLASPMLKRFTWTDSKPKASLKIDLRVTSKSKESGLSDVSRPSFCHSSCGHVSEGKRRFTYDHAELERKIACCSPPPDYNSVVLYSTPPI

Test [9] has as its target D(1A) dopamine receptor (Homo sapiens) (UniProt P21728). The test is described as follows: NVS_GPCR_hDRD1: NovaScreen (NVS) G Protein-Coupled Receptor Assay for human Dopamine Receptor D1 (DRD1) (AID 2283269). Put shortly: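 Cell-free radioligand binding to human DRD1 from HEK293 membranes, read 1 h after dosing by filter-based scintillation counting. Loss of signal versus DMSO baseline marks displacement. Primary screen at 25 uM single concentration in duplicate; actives followed up in concentration series.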

The target in test [10] is guinea pig Opioid, Kappa 1 Receptor (OpiateK), OPRK1 (gene 100135587) (UniProt P41144). The test is described as follows: NVS_GPCR_gOpiateK: NovaScreen (NVS) G Protein-Coupled Receptor Assay for guinea pig Opioid, Kappa 1 Receptor (OpiateK) (AID 2283252).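 Note: active means reduced radioligand binding relative to DMSO.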 Put shortly:
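Radioligand binding to kappa opioid receptor in guinea pig cerebellar membranes, read by filtration and scintillation at 2 h. Compounds first tested in duplicate at 25 uM, then actives in concentration series; signal loss fitted against DMSO.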

Test [11] has as its target human Opioid Receptor Mu (Opiate Mu), OPRM1 (gene 4988) (UniProt P35372). The test is described as follows: NVS_GPCR_hOpiate_mu: NovaScreen (NVS) G Protein-Coupled Receptor Assay for human Opioid Receptor Mu (Opiate Mu) (AID 2283290).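 Note: hits lower bound tracer signal versus DMSO meaning displacement of the ligand.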 The gist of the method:
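Cell-free radioligand binding to membranes from CHO cells expressing the receptor; bound tracer measured by filter-based scintillation counting 2.5 hours after dosing. Loss of signal versus DMSO baseline reflects displacement; primary screen at 25 uM in duplicate, actives followed up in concentration series.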

Test [12] addresses human Adenosine A2a Receptor (AdoRA2a), ADORA2A (gene 135) (UniProt P29274). The test is described as follows: NVS_GPCR_hAdoRA2a: NovaScreen (NVS) G Protein-Coupled Receptor Assay for human Adenosine A2a Receptor (AdoRA2a) (AID 2283256). The gist of the method: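 Compounds screened in duplicate at 25 uM, with actives followed up in concentration series, for displacement of a radioligand from HEK293-derived receptor protein. Bound counts read by filter scintillation at 1.5 hours, DMSO as baseline.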

For test [13], the target named is human Thromboxane A2 Receptor (TXA2), TBXA2R (gene 6915) (UniProt P21731). As to the kind of experiment: NVS_GPCR_hTXA2: NovaScreen (NVS) G Protein-Coupled Receptor Assay for human Thromboxane A2 Receptor (TXA2) (AID 2283282).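 Note: actives reduce bound radioligand signal relative to DMSO baseline.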 Put shortly: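 Screening ran at 25 uM in duplicate, with concentration series for confirmed actives. Each test measures radioligand binding to human platelet protein after 1 h, cell-free, using filter-based scintillation detection of signal loss relative to DMSO.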

Results filed as inconclusive are left out. The source made the active and inactive calls. Rule for the calls: active = hit-call score of the fitted dose curve at least 0.9, where 1 is the maximum; inconclusive = response in the unintended direction; inactive = score below 0.9.

Chain of human Phosphoinositide 3-kinase alpha (PI3Ka), PIK3CA (gene 5290) (P42336 whole entry, looked up): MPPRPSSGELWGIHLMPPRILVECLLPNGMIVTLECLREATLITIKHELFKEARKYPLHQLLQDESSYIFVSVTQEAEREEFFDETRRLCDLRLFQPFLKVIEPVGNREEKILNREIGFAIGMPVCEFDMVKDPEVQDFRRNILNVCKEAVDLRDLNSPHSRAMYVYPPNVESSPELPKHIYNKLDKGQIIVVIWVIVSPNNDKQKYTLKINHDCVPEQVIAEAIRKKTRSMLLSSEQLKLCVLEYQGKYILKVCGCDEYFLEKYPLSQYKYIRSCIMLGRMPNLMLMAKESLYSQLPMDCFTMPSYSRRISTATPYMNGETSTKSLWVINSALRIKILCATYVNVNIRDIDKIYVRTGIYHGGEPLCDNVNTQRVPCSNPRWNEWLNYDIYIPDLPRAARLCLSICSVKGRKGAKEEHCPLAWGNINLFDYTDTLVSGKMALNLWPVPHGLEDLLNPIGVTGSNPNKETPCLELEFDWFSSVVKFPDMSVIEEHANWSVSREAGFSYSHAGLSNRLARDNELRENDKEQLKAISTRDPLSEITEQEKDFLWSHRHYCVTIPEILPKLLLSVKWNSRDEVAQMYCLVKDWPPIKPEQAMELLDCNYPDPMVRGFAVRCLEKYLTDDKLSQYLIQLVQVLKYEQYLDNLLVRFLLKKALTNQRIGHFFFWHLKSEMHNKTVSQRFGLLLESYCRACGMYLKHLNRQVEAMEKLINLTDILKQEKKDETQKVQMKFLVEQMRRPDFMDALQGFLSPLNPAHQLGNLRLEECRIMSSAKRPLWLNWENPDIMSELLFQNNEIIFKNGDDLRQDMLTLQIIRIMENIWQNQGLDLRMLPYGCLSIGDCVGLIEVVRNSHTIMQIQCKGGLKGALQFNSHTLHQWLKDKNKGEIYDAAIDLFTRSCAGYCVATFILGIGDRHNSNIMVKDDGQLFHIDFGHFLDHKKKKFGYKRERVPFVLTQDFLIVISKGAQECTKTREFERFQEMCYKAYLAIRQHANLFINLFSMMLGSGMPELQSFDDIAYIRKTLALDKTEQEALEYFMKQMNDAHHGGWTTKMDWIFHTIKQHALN
Chain of sheep Cyclooxygenase-1 (Cox1), PTGS1 (gene 443551) (P05979 whole entry, looked up): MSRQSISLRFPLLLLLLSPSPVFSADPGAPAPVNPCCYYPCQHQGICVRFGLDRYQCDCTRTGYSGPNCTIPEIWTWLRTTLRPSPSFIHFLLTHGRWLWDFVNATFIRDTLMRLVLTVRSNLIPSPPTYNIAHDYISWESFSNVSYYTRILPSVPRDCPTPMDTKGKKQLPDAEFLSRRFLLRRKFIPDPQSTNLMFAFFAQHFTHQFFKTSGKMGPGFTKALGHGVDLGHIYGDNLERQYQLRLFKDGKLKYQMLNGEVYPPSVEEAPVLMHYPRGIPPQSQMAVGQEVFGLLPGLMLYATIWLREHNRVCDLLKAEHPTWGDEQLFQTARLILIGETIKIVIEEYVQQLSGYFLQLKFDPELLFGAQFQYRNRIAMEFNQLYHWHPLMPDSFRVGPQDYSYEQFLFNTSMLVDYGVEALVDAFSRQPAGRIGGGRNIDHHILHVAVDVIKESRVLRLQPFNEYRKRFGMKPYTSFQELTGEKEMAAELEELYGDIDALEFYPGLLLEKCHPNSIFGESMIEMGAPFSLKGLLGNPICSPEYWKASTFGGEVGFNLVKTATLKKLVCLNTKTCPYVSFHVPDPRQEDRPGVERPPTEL
Chain of D(1A) dopamine receptor (Homo sapiens) (P21728 whole entry, looked up): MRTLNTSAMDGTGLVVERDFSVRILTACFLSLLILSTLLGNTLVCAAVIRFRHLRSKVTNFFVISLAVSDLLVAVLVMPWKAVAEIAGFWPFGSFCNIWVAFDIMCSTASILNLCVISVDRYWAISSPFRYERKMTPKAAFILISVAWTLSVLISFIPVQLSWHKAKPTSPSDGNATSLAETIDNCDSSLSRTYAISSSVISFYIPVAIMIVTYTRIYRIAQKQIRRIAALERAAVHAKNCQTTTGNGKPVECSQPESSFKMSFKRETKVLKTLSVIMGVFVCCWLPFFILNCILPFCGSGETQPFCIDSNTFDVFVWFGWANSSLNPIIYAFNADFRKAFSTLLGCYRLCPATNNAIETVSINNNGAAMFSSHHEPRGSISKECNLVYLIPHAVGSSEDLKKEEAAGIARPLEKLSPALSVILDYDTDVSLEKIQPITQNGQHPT
Chain of human Neurokinin, NK2 Receptor, TACR2 (gene 6865) (P21452 whole entry, looked up): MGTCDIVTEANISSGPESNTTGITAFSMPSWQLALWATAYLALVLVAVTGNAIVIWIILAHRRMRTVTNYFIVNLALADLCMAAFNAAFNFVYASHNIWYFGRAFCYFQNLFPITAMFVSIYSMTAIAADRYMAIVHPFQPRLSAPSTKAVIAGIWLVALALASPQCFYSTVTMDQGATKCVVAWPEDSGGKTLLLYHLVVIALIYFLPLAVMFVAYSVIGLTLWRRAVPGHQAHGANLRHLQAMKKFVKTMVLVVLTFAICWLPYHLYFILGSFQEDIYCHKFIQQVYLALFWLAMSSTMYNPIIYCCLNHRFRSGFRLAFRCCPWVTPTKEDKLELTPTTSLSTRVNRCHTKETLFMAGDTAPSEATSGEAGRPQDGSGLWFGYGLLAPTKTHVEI

On to `CCOc1ccc(NC(=O)CC(C)=O)cc1`, for which the call in test [1] was inactive.

`COc1cccc(OC)c1O`: the call in [2] was inactive.

A word on the AC50: it is the concentration giving half of the maximal activity seen. As for `C=CC(=O)OCCCC`, the half-maximal activity concentration (AC50) is 10.2 µM (active) in [2] and 0.00235 µM (active) in [1].

Regarding `COc1ccc(OC)c(N=Nc2c(O)ccc3ccccc23)c1`, the AC50 in test [2] is 42.3 µM (active); in test [3], 25 µM (active). The call in [4] was inactive.

Turning to `Cc1ccc(C)o1`, in test [1], the molecule was called inactive.

With `CCCCCCOCCOCCO`, the result in test [1] was inactive.

In the case of `c1ccc2cc(Nc3ccc(Nc4ccc5ccccc5c4)cc3)ccc2c1`, in test [1], the AC50 is 17.6 µM (active).

For `O=[N+]([O-])c1ccc(O)cc1C(F)(F)F`, the molecule was called inactive in test [5], in test [6] and in [7].

Regarding `CS(=O)(=O)c1ccc(C2=C(c3ccccc3)C(=O)OC2)cc1`, the outcome in test [2] and in test [4] was inactive.

Regarding `CCC(C)c1cc([N+](=O)[O-])cc([N+](=O)[O-])c1OC(=O)OC(C)C` (configuration not stated), the call in test [2] was inactive.

For `CC(=O)c1c(C)c([N+](=O)[O-])c(C(C)(C)C)c([N+](=O)[O-])c1C`, in [1], the molecule was classed as inactive.

Regarding `O=C1OC(=O)c2c(Br)c(Br)c(Br)c(Br)c21`, the outcome in test [2] was inactive.

Consider `O=[N+]([O-])c1cccc(Cl)c1`, for which the AC50 in test [2] is 25 µM (active). The result in test [8] was inactive.

In the case of `COC(C)(C)CC(C)=O`, the molecule was classed as inactive in [1].

Take `COCCOC(=O)c1ccccc1C(=O)OCCOC`: the outcome in test [1] and in [8] was inactive.

Regarding `CCC1CCCCC1`, the outcome in [2], in test [9] and in [4] was inactive.

`COc1cc(Cl)c(OC)cc1N`: the molecule was called inactive in test [1]. For the same molecule, the AC50 in test [6] was 25 µM (active).

Take `CC(C)(N=C=O)c1cccc(C(C)(C)N=C=O)c1`: the AC50 is 9.87 µM (active) in [1], 36.7 µM (active) in [10], 43.7 µM (active) in [9] and 32.8 µM (active) in [11]. The outcome in test [3] was inactive.

On to `CC=Cc1ccc(OCC)c(O)c1`, for which the outcome in test [2] was inactive.

On to `Oc1c(Cl)cc(Cl)c(Cl)c1Cc1c(O)c(Cl)cc(Cl)c1Cl`, for which the result in test [2] and in test [13] was inactive. Also, the AC50 in test [1] was 1.96 µM (active); in test [8] it was 2.93 µM (active); in [6], 15.6 µM (active); in [12], 5.67 µM (active); in test [11], 6.76 µM (active).

Turning to `CCCCSCCCC`, the AC50 in test [2] is 1 µM (active). Moreover, in test [9], the molecule was called inactive.

As for `Cc1ncc([N+](=O)[O-])n1CCO`, the molecule was classed as inactive in test [2].

Turning to `OCCCCC(O)CO` (configuration not stated), the AC50 in [2] was 40.4 µM (active); in [1], 0.803 µM (active).

With `CC(C)Nc1nc(N)nc(Cl)n1`, in test [2], the molecule was classed as inactive. Further, in test [12], the AC50 was 15.6 µM (active).

For the molecule `CCCCC(CC)(CO)CO`, in [2], the outcome was inactive.

Take `C=C(C)[C@H]1CC=C(C)C(=O)C1`: the result in test [2] was inactive.

`O=CN1CCOCC1`: the call in [2] and in [1] was inactive.
